CR mimetic SO – caloric restriction mimetics inhibiting age-related superoxide in yeast. S. cerevisiae aged cells, superoxide DHE fluorescence; active compounds read low. hit rate 0.18% among 330,000. superoxide response (% of plate mean), % at 10 µM. AID 2690;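 active = superoxide response under a set limit, about three screen SD below normal, cut at about 65% in these data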;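 note: yeast aged for seven days with compound at 30 °C before DHE staining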
dFosB activator – enhances mouse delta FosB homodimer DNA binding; P13346; purified delta FosB, TAMRA-CDK5 oligo fluorescence polarization; percent of positive-control signal above neutral wells; activation, % at 25 µM; hit rate 0.99% among 340,000; AID 493131;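 active = mean activation above about 17%, with every replicate also reaching it, limit read from the data, passing the limit was not always enough; inconclusive = only one of the two conditions met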
Target sequence (P13346 whole entry, looked up): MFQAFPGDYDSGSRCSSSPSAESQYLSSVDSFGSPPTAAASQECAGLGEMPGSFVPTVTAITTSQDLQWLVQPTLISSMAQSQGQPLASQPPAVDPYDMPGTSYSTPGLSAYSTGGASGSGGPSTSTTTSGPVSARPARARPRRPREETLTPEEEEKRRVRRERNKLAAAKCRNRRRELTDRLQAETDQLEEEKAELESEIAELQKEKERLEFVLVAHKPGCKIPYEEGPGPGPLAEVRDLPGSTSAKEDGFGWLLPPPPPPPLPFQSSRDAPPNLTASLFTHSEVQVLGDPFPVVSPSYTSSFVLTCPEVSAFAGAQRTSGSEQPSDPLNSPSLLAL
UBC13 inh – inhibitors of human UBC13 polyubiquitin chain formation; TR-FRET; inhibition, % at 20 µM; P61088; hit rate 0.47% among 330,000; in the data active = inhibition above about 45%, passing the limit was not always enough; inconclusive = no clear call, values can overlap the other calls
Target sequence (P61088 whole entry, looked up): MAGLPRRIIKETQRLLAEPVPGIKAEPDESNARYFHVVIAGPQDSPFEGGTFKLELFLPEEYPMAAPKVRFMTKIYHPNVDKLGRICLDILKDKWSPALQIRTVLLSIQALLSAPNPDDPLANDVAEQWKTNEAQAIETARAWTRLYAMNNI
NR3A LBD binder – modulates the human NR3A ligand-binding domain; NR3A LBD differential scanning fluorimetry, Tm shift; 0% = protein alone, 100% = glycine-bound protein; Tm shift relative to glycine control, % at 25 µM; hit rate 2.5% among 340,000;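 active = melting temperature shift of at least 10% of the positive control shift, at one fixed dose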
NALP1 yeast inh – inhibitors of NALP1 inflammasome in yeast; S. cerevisiae NALP1/ASC/caspase-1 growth, X-gal OD620, 72 h; inhibition, % at 10 µM; hit rate 0.61% among 280,000; in the data active = inhibition mostly above about 24%, no sharp cut-off; inactive = mostly below about 32%
Large screens that a line does not name were inactive. Rows were chosen to be rich in hits. Some 4.3% of all compounds tested hit in one or more screens of this group.

C#CCOCCOCCOCCNc1nc(N2CCN(C(=O)C([C@@H](C)O)n3cc([C@@H](N)CCCCN)nn3)CC2)nc(N2CCN(C(=O)[C@H](CCCCN)n3cc([C@@H](N)[C@H](C)CC)nn3)CC2)n1 (stereo partly specified)	UBC13 inh 104 (no result: NALP1 yeast inh)
CCNC(=S)Nc1cc(C)ccn1	none
Cc1ccc(NC(=O)C2CCCN(S(=O)(=O)c3ccc4[nH]c(=O)ccc4c3)C2)cc1C (stereo unspecified)	none
O=C(CCn1c2c(c3ccccc31)CCCC2)NNC(=O)c1ccc(Cl)c([N+](=O)[O-])c1	NR3A LBD binder 20.2
COc1ccc(NC(=O)NC[C@@H]2CC[C@@H](Cc3ccc(-c4ccccc4)cc3)O2)cc1	dFosB activator inconclusive, NR3A LBD binder 11 (no result: UBC13 inh, NALP1 yeast inh)
CCCOc1ccc(NC(=O)CC2C(=O)N(Cc3ccccc3)C(=S)N2Cc2cccs2)cc1 (stereo unspecified)	NR3A LBD binder 16.5
COC(=O)CCC(=O)Nc1ccc(S(=O)(=O)Nc2nc(C)cc(C)n2)cc1	none
COc1ccc(-c2cc(C(=O)N/N=C/c3ccc4c(c3)OCO4)c3ccccc3n2)c(OC)c1	none
O=C(c1c[nH]c2ccccc12)C(O)C(c1ccccc1)N1CCOCC1 (stereo unspecified)	none
Cc1ccc(NC(=S)NNC(=O)c2ccc(N3CCOCC3)c([N+](=O)[O-])c2)cc1Cl	NR3A LBD binder 19
O=C(CSc1nc2ccc([N+](=O)[O-])cc2s1)NCC1CCCO1 (stereo unspecified)	none
CCCCNC(=S)Nc1ccc2cn[nH]c2c1	NR3A LBD binder 21.3
Oc1ccccc1N=Cc1sc2ccccc2c1Cl	NALP1 yeast inh 53.7
O=C(O)c1cc2ccccc2c2cc(Br)ccc12	none
CC(C)n1c(O)c(/C=C2\C=Nc3ccccc32)sc1=Nc1ccccc1	NR3A LBD binder 25
CC1CCCC(NC(=O)COC(=O)c2ccccc2Sc2ccccc2C#N)C1C (stereo unspecified)	NR3A LBD binder 16.0
Cc1cc(=O)[nH]c(SCC(=O)N2CCC(Cc3ccccc3)CC2)n1	none
COc1ccccc1N(CCC#N)C(=O)COC(=O)CCC(=O)c1ccc(F)cc1	none (no result: NALP1 yeast inh)
COC(=O)CN(c1ccccc1C)S(C)(=O)=O	NALP1 yeast inh 31
COc1cc2c(cc1NC(=O)c1cccc([N+](=O)[O-])c1)oc1ccccc12	none (no result: NALP1 yeast inh)
N/C(=N\OC(=O)COc1ccc(Cl)cc1Cl)c1ccncc1	none (no result: CR mimetic SO, UBC13 inh)
Brc1ccc2ncnc(NCc3ccco3)c2c1	UBC13 inh inconclusive
O=C(Nc1ccccc1)Nc1ccccc1NS(=O)(=O)c1cccs1	NR3A LBD binder 22
NC(=S)N=Nc1ccc(NN=C(N)N)cc1	dFosB activator 29
CCCN=C1N(CC)C[C@@H]2[C@@H]3C(=O)N(C)C(=O)[C@@H]3[C@](C)(C(=O)OC)N12	none (no result: UBC13 inh, NALP1 yeast inh)
CCOc1cc(/C=N/NC(=O)c2nnn(-c3nonc3N)c2C)ccc1OCc1ccc(F)cc1	NR3A LBD binder 15
O=C(c1ccc(Cl)cc1)c1cccc(O)c1	none (no result: CR mimetic SO, UBC13 inh, NALP1 yeast inh)
O=C(Nc1ccon1)c1ccc(OC2CCCC2)cc1	NR3A LBD binder 23
COc1ccc(C(CCNC(C)c2ccccc2)c2ccc(F)cc2)cc1 (stereo unspecified)	NALP1 yeast inh 43
Cc1cc(Nc2ncc(Cl)cc2Cl)n(-c2ccccc2)n1	NR3A LBD binder 10.6 (no result: NALP1 yeast inh)
COC(=O)CC1COc2ccccc2N1C(=O)/C=C/c1ccccc1 (stereo unspecified)	none
Clc1ccc2scc(CN3CCCCC3)c2c1	NR3A LBD binder 16
NS(=O)(=O)c1cccc(NC(=O)COC(=O)c2ccccc2SCC(=O)N2CCCC2)c1	none (no result: NALP1 yeast inh)
Cc1cc(NC(=O)c2ccc3[nH]c(C)c(C)c3c2)ccn1	NR3A LBD binder 12.0
Cc1cccc(OC(C)C(=O)Nc2ccc(N3CCCCC3)cc2)c1 (stereo unspecified)	none (no result: NALP1 yeast inh)
CC(C)(C)OC(=O)N1CCOCCOCCN(C(=O)OC(C)(C)C)CCOCCOCC1	NR3A LBD binder 705
CCCOc1cccc(-c2nn(-c3ccccc3)cc2/C=C(\C#N)C(=O)NCCCn2ccnc2)c1	NR3A LBD binder 11.4
C=C(C)c1cc2c(ccc3ccc(=O)oc32)o1	none (no result: NALP1 yeast inh)
COc1ccc(NC(=O)Cn2nnc(C(=O)NCc3ccccc3)c2N)cc1Cl	none
COc1cc(OC)c(OC)cc1/C=N/n1c(-c2n[nH]c3c2CCC3)n[nH]c1=S	none
Cc1ccccc1Nc1nc(-c2sc(NC(=O)c3ccccc3)nc2C)cs1	UBC13 inh 93 (no result: dFosB activator, NR3A LBD binder)
COc1ccccc1Oc1cc(-n2nc(C)cc2C)ncn1	NR3A LBD binder 10
COc1ccc(C(C(=O)NC2CCCCC2)N(Cc2ccco2)C(=O)c2ccccn2)c(OC)c1 (stereo unspecified)	none
O=C(Cn1nnc(-c2ccccc2NC(=O)c2cccs2)n1)Nc1ccccc1	NR3A LBD binder 22.3
CC(=O)COC(=O)c1cc(-c2ccc(C)cc2)nc2ccccc12	none
CN(C)c1ccc(/C=N\NC(=O)c2ccc(Cn3cc(Cl)cn3)cc2)cc1	none
O=C(Nc1ccccc1C(=O)N/N=C/c1ccccc1)c1ccco1	dFosB activator 88
CCN(CC)c1nc(N)nc(NS(=O)(=O)c2ccc(Cl)cc2)n1	none
CCOC(=O)c1c(-c2ccccc2)c[nH]c1C	none (no result: CR mimetic SO, UBC13 inh, NALP1 yeast inh)
Fc1cc2[nH]c(=S)[nH]c2cc1Cl	NR3A LBD binder 32
CNCCNC[C@H](Cc1cccc2ccccc12)NCCc1ccccc1	none (no result: NALP1 yeast inh)
Cc1cccc(NC(=O)C2=C(O)c3ccccc3N(C)S2(=O)=O)c1	none
O=C(Nc1nccs1)c1ccc(-c2ccc(F)c(Cl)c2)o1	NR3A LBD binder 14
C=CCNc1nc(Nc2ccc([N+](=O)[O-])cc2)nc(OC)n1	none
O=C(Nc1ccc(Cl)cc1)ON=C1CCCC1	NALP1 yeast inh 94
CCCn1c(NC(=O)c2ccc(C)cc2)nc2ccccc21	none
CCOc1ccccc1NC(=S)N(Cc1cc2ccc(C)cc2[nH]c1=O)CC1CCCN1CC (stereo unspecified)	none
CCNS(=O)(=O)c1ccc(NC(=O)Nc2ccc3c(c2)OCO3)cc1	NR3A LBD binder 25
COCC1CCCCN1C(=O)CCCn1nnnc1CN1CCC(C)CC1 (stereo unspecified)	none
CN(C)c1ccc(CCc2ccc(N)cc2)cc1	none (no result: NALP1 yeast inh)
Cc1ccnc(NS(=O)(=O)c2ccc(NS(=O)(=O)c3cc(Cl)ccc3Cl)cc2)n1	NALP1 yeast inh 40.4
CC(C)(C)c1ccc(C(=O)c2c[nH]c(C(=O)NCCCn3ccnc3)c2)cc1	none
COc1ccc(C(=O)c2c(C)oc3ccc(O)cc23)cc1	none

Assay outcomes: PubChem BioAssay, several laboratories
